Platelet DG rel: inhibitors of platelet dense granule secretion, primary screen, cell-based, MLPCN, human platelets | human platelet-rich plasma, SFLLRN dense granule ATP release, luminescence | inhibition, %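 (compounds screened at 7.5 µM in platelet-rich plasma)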 | actives 0.22% (n = 300,000);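 active = mean replicate score, as percent of positive control, at or above 50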
STAT3 inh: IL-6 driven STAT3 reporter inhibitors, primary screen, U3A cells, luciferase, luminescence, MLSCN library | IL-6 STAT3-luciferase reporter; host cell line lacks STAT1 | inhibition, % at 5.5 µM | actives 0.89% (n = 190,000) | AID 862, 2007;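 active = inhibition above the mean inhibition across all screened compounds plus 3 SD, cut at about 44% in these data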;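 note: 0% = DMSO only wells and 100% = 100 µM nifuroxazide control wells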
TRAIL sens C8: viability loss with TRAIL in NB7+C8 cells, primary screen, TRAIL sensitizer project, cell-based, ATPlite luminescence. inhibition (viability loss, TRAIL sensitization), % at 10 µM. actives 1% (n = 360,000). AID 624354, 2012;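 active = compounds causing at least 50% loss of cell viability in the single-dose screen, relative to plate controls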
PPC-1+TRAIL kill: compounds killing PPC-1 cancer cells with TRAIL present, primary screen, TRAIL potentiator project, ATPLite luminescence, uHTS; PPC-1 cells + TRAIL, ATPLite viability luminescence; AID 1443, 2008; cell killing (% activity), % at 4 µM or 5 µM; actives 0.41% (n = 220,000);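 active = cell killing above 50% in the first pass at 4 µM, then a duplicate retest at 5 µM averaging 50% or more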;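 note: plate controls were cells with TRAIL plus DMSO for no effect and medium-only wells lacking cells for full effect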
STAT1 blocker: STAT1 signaling inhibitors, primary screen, cell-based, HTS, luciferase reporter; inhibition, % at 5.5 µM; actives 0.35% (n = 200,000); NIH 3T3 STAT1-luciferase reporter, IFN-gamma, luminescence;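 active = inhibition above a set limit, the mean inhibition across all tested compounds plus 3 SD, cut at about 34% in these data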;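 note: 0% = IFN-gamma with DMSO and 100% = IFN-gamma with 300 µM nifuroxazide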
Starred values were filed as active, the others as inactive; . = no result shown. An excerpt weighted towards active compounds, which were near 1.6% of everything screened.

SMILES | Platelet DG rel | STAT3 inh | TRAIL sens C8 | PPC-1+TRAIL kill | STAT1 blocker
Cc1cc(C)c2sc(N(CCCN(C)C)C(=O)c3ccc(S(=O)(=O)N4CCCc5ccccc54)cc3)nc2c1 | 1.7 | . | 74.4* | . | .
CCN(CC(=O)Nc1ccccc1C(F)(F)F)CC(=O)c1[nH]c(C)c(C(C)=O)c1C | . | . | 12.0 | . | .
CC(C)NC(=O)C1C(c2ccc(C(F)(F)F)cc2)=Nc2ccccc2N1C(=O)c1cc2ccccc2[nH]1 (centres undefined) | . | . | -16.2 | . | .
CC(=O)Nc1ccc(NC(=O)CSc2nnc(NC(=O)c3cccc(F)c3)s2)cc1 | 23.3 | . | 52.9* | . | .
COc1ccc(/C(N)=N/OC(=O)CCC2CCCC2)cc1OC | -1.4 | . | -1.6 | . | .
COn1c(SCc2ccccc2)nc2ccccc2c1=O | -4.9 | 14.2 | 68.9* | 14.1 | -9.3
O=C(/C=C/c1cccs1)NC(=S)NNC(=O)c1ccccc1O | 3.6 | 15.6 | 26.9 | -2.9 | 0.9
Cc1ccc(C)c(-c2nnc(NC(=O)c3ccco3)o2)c1 | 7.9 | . | 24.8 | . | .
O=C(CC(Nc1ccc(F)cc1)C(=O)O)c1ccccc1 (centres undefined) | 11.3 | 53.9* | 59.8* | 4.6 | -52.3
Cc1ccc(-c2cc(C(=O)N/N=C/c3ccc([N+](=O)[O-])o3)c3ccccc3n2)o1 | . | . | 68.5* | . | .
COc1ccc(S(=O)Cc2ccc(C(=O)NC3CC3)o2)cc1 (centres undefined) | -7.2 | . | -3.2 | . | .
CN(C)/C=C/C(=O)c1cnc(-c2ccccc2)s1 | 2.4 | 23.6 | 11.7 | 6.6 | -34.1
CCc1ccc([C@@H]2C[C@H]3[C@@H](CN2S(=O)(=O)c2ccc(C)cc2)C(=O)C[C@@H](c2ccc(Cl)cc2)N3S(=O)(=O)c2ccc(C)cc2)cc1 | . | . | -3.1 | . | .
CN(C)c1nc2c(N)ncnc2n1C1OC(CO)C(O)C1O (centres undefined) | . | . | 10.2 | . | .
Cc1ccc2nc(N(CCCN(C)C)C(=O)c3ccc(S(=O)(=O)N4CCc5ccccc5C4)cc3)sc2c1 | 30.9 | . | 76.5* | . | .
COc1ccc(-n2cnc3c(N)nc(N)nc32)cc1 | . | . | -0.7 | . | .
CC(C)=C[C@H]1C[C@H](C)[C@H]2CC[C@H](C)c3c(O[C@@H]4O[C@@H](C)[C@@H](O)[C@@H](O)[C@@H]4O)c(O)c(C)c1c32 | . | . | -8.3 | . | .
CC(NC(=O)C1CCCN(S(=O)(=O)c2cccs2)C1)c1ccccc1 (centres undefined) | 10.5 | 2.2 | -15.2 | -7.4 | -3.4
CN(C)CCOC(=O)C1(c2ccccc2)CCCC1 | 66.3* | 2.4 | -1.6 | -10.0 | -0.5
COc1ccc(C(=O)O/N=C(\N)c2ccc(OC)c(OC)c2)cc1 | 1.4 | . | 61.5* | . | .
CCN(CC)CCNC(=O)CCc1c(C)nc2c(c(C)nn2-c2ccc(C)c(C)c2)c1C | -2.7 | . | 24.8 | . | .
Cc1c(Cl)cccc1Nc1nc(N)nc(CSc2ncccn2)n1 | 0.9 | 3.7 | 90.6* | -10.5 | -15.1
COc1ccc(NC(=O)c2cc(S(=O)(=O)N3CCc4ccccc43)cn2C)cc1 | 97.9* | . | -11.7 | . | .
CCOc1cc(/C=N/Nc2cccc(C(=O)O)c2)ccc1OC(=O)c1ccccc1 | -6.3 | 55.4* | 7.0 | 16.3 | 77.1*
Cc1cccnc1Nc1nc(-c2ccccn2)cs1 | 21.1 | -2.4 | 49.2* | -0.2 | -155.8
SMILES | Platelet DG rel | STAT3 inh | TRAIL sens C8 | PPC-1+TRAIL kill | STAT1 blocker
COc1ccc(OC)c(NC(=O)Nc2nnc([C@@H]3O[C@H](CO)[C@@H](O)[C@H]3O)s2)c1 | . | . | 1.5 | . | .
CCOc1ccc(NC(=O)n2ncc3c(C)cccc32)cc1 | 11.2 | . | 36.3 | . | .
CCCN1C=CC(=C2C(=O)c3ccccc3C2=O)C=C1 | 63.8* | 113.4* | 91.3* | 26.0 | 91.6*
N/C(=N\OC(=O)c1cccc2ccccc12)c1cccc([N+](=O)[O-])c1 | -8.3 | 23.8 | 15.1 | 2.1 | -7.0
O=C(Nc1ccc2[nH]ncc2c1)c1ccccc1 | 2.6 | . | 37.3 | . | .
COc1ccc(C(=O)O/N=C(\C)c2ccccc2)cc1 | 64.9* | 5.4 | 7.6 | 6.8 | -27.2
CCN(Cc1ccccc1)c1ccc(N=Nc2nn(C)c(C)c2[N+](=O)[O-])cc1 | 6.6 | -7.6 | -0.8 | 9.6 | -36.4
O=C(/C(=C/c1ccc(Cl)cc1)c1nc2ccccc2[nH]1)c1ccccc1 | 0.2 | 13.1 | 77.9* | 23.9 | -4.0
O=C1CCCN1c1ccc(S(=O)(=O)N2CCN(c3ccccc3)CC2)cc1 | -4.6 | 6.8 | -9.1 | 15.5 | 5.7
Cc1ccccc1Nc1nc(N)nc(CCl)n1 | 12.3 | . | 90.9* | 13.8 | .

Screening data (PubChem)
